An excerpt weighted towards active compounds, which were near 2.1% of everything screened.
CHT block – human CHT choline transport inhibition; Q9GZV3; CHT-expressing cells, membrane potential dye, choline response; stronger effect = lower value; B-score at 10 µM; actives 0.86% (n = 310,000); AID 488975;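 active = B-score over 3 SD under the library average, and starting fluorescence ratio not unusually high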;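 also: choline stimulus applied at its EC90 after an EC20 pre-addition; B-score computed on integrated fluorescence ratio after choline addition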
Target sequence (Q9GZV3 whole entry, looked up): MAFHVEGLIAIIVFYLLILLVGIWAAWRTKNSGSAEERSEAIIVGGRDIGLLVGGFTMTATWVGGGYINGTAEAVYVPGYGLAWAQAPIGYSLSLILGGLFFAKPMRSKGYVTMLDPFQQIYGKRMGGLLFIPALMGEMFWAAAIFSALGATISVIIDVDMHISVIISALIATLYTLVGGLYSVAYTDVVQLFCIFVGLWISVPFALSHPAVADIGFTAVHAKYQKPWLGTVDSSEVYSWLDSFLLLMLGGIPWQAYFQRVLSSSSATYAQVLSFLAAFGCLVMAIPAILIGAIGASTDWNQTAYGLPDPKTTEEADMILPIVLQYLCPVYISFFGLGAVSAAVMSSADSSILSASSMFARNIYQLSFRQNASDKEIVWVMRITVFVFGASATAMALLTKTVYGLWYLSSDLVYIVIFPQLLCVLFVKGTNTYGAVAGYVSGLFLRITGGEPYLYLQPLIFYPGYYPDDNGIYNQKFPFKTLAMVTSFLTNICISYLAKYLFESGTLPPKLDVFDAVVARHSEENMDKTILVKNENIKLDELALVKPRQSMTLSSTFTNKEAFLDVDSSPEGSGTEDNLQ
CHT PAM – human CHT allosteric activation | CHT-expressing cells, membrane potential dye, choline EC20; stronger effect = higher value; LV-AA mutant CHT in HEK293 cells | AID 488977 | actives 0.49% (n = 310,000) | Q9GZV3 | B-score at 10 µM;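 active = initial fluorescence not abnormally high and integrated response B-score, plate-corrected, over 3 SD above library mean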
EP2 modulator – modulators of human EP2 prostaglandin E2 receptor; P43116; EP2-expressing cells, cAMP HTRF FRET, PGE2 co-stimulation; induction, % at 25 µM; actives 0.83% (n = 260,000); AID 940;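 active = compounds whose cAMP rise, as percent of the full-agonist control response, exceeds 60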;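 also: rat C6 glioma line stably carrying human EP2 under a CMV promoter; the protocol text gives 20 µM as final concentration; 100% = response of wells given 1 µM PGE2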
PGE2 EP2 inh – EP2 receptor (human) inhibition; P43116; C6 glioma cells expressing human EP2, cAMP TR-FRET; cells stimulated with saturating PGE2; inhibition, % at 25 µM; actives 0.52% (n = 260,000);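 active = percent inhibition above 40 after rounding to a whole number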;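 also: rat C6 glioma host cells with rolipram phosphodiesterase inhibitor present; the protocol text gives 20 µM as final concentration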
CHT inh conf – confirmation of human choline transporter CHT inhibitors | shares compounds with CHT block | CHT-expressing cells, choline membrane potential dye; LV-to-AA substituted CHT, HEK293 cells | CHT activity remaining % of control (stronger effect = lower value), % at 10 µM | actives 70% (n = 2,400) | AID 493221;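 active = choline transporter activity left, mean of duplicates at 10 µM, below buffer-only control mean minus 3 SD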;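 also: depolarization triggered by choline at its EC90 following an EC20 pre-addition; 0% = hemicholinium-3 full block and 100% = buffer-only control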
HEK293 CHT ctr – activity in parental HEK293 cells lacking CHT; shares compounds with CHT block; membrane potential dye, choline response; active = decrease or increase beyond buffer ±3SD; membrane potential ratio readout (active if shifted either direction beyond buffer ±3SD; no single direction) at 10 µM; actives 4% (n = 2,400); AID 493222;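 also: parental cells lack the transporter so any hit is non-specific; ratio is peak minus trough fluorescence over baseline after EC90 choline challenge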
Starred values were filed as active, the others as inactive; i = inactive; x = not tested or not shown.

SMILES	CHT block	CHT PAM	EP2 modulator	PGE2 EP2 inh	CHT inh conf	HEK293 CHT ctr
CCC(c1nnnn1C(C)(C)C)N(Cc1ccco1)Cc1cc2cc(C)ccc2[nH]c1=O (stereo unspecified)	x	x	58.9	8.5	x	x
C(=N\Nc1nccc(-c2cccnc2)n1)/c1ccccc1	-12*	i	22.8	7.6	i	i
NC(N)=N/N=C/c1ccc(Cl)c(Cl)c1	-5.42*	i	-57.9	19.0	41.4%*	i
COc1ccc(C(=O)N2CCN(C(=O)c3ccccc3)CC2)cc1OC	x	x	-19.6	8.6	x	x
OC(CN1CCC(O)(c2ccc(F)cc2)CC1)c1ccc2c(c1)OCCO2 (stereo unspecified)	x	x	-41.0	7.7	x	x
O=C(CSc1nc2c(c(=O)n1-c1ccc(Cl)cc1)SCC2)N1CCCC1	-6.81*	i	-19.8	9.2	i	i
O=C(O/N=C(/c1ccccc1)c1ccncc1)c1ccc(F)cc1	-9.69*	i	24.9	4.4	i	i
CC1(C)C2CCC1(C)C(OC(=O)C[n+]1ccccc1)C2 (stereo unspecified)	i	i	0.5	7.7	x	x
O=C(CN1CCN(Cc2ccc(Cl)cc2)CC1)N1CCc2ccccc21	-6.25*	i	x	x	48.2%*	i
Cc1cc2cccc(C)c2nc1SCC(=O)N1CCCCC1	x	x	45.3	6.9	x	x
COc1ccccc1NC(=S)N(Cc1ccccc1)Cc1ccccn1	i	i	34.1	6.5	x	x
CC1(C)Cc2c(sc3c2c(=N)n(Cc2ccco2)c(=O)n3Cc2ccccc2)CO1	i	i	59.2	5.1	x	x
Cc1cc(C)c2c(NCc3c(O)ccc4ccccc34)n[nH]c2n1	x	x	-52.9	x	x	x
CC1CCCCC1NC(=O)c1c(O)nc2ccccn2c1=O (stereo unspecified)	-7.09*	i	x	x	60.3%*	i
O=C(CN1CCCCC1)N1CCc2ccccc21	i	i	x	x	x	x
CCCCNS(=O)(=O)c1ccc(NC(=O)Cc2ccccc2[N+](=O)[O-])cc1	-6*	i	-35.8	9.5	43.3%*	i
Cc1nnc(SCC(=O)c2ccccc2)n1Cc1ccccc1	-5.29*	i	1.7	2.3	47.1%*	-8.62*
Cc1ccccc1-n1nnnc1Sc1nnnn1-c1ccccc1	-4.99*	i	-4.9	7.6	63.8%*	i
COc1ccc(-c2ccc(=O)n(CC3CCN(C(=O)C4CCCCC4)CC3)n2)cc1OC	x	x	29.1	x	x	x
CCCCn1nc2cc(C(=O)NCCc3cccs3)ccc2c1OCC	-9.22*	i	-9.0	13.2	23.5%*	i
O=C(O)c1ccc(/C=C2\SC(=S)N(Nc3ccccc3)C2=O)cc1	i	i	-21.9	6.0	x	x
CCCOC(=O)Cn1cnc2sc3c(c2c1=O)CCCC3	x	x	-35.6	5.5	x	x
Cc1ccccc1C(=O)N1CCCN(C(=O)c2ccccc2C)CC1	-6.81*	i	-3.9	5.2	i	i
Cc1cc(N2CCN(C)CC2)nc2ccc(NC(=S)NC3CC3)cc12	i	i	-21.2	2.5	x	x
O=C(COC(=O)C1CC(O)CN1S(=O)(=O)c1ccc(Cl)cc1)c1ccccc1 (stereo unspecified)	i	i	2.5	9.7	x	x
SMILES	CHT block	CHT PAM	EP2 modulator	PGE2 EP2 inh	CHT inh conf	HEK293 CHT ctr
Cc1ccc(S(=O)(=O)N2CCC(=O)N(CCOCc3ccc(F)cc3)CC2)cc1	-5.9*	i	17.9	12.6	54.0%*	i
O=C(CNC(=O)c1cccs1)OCC(=O)c1ccc([N+](=O)[O-])cc1	-5.12*	i	23.4	6.3	i	i
C=CCC1N(c2ccc(OC)cc2)C(=O)C2C(C(=O)O)C3C=CC21O3 (stereo unspecified)	x	x	-1.6	12.9	x	x
CCOC(=O)c1cccc(NC(=O)CSc2nnc(C)n2Cc2ccccc2)c1	-6.9*	i	-18.6	8.2	66.2%*	i
COc1ccc2[nH]c(=O)c(CN(Cc3cccnc3)C(=S)NCc3ccco3)cc2c1	x	x	-29.5	16.4	x	x
CCc1ccc2nc(SCC(=O)Nc3ccccc3C)c(C#N)cc2c1	x	x	17.3	23.3	x	x
CN(C)CCCNC(=S)NCC(c1ccc(Cl)cc1Cl)c1c[nH]c2ccccc12 (stereo unspecified)	-5.76*	i	x	x	i	i
O=c1c2c(-c3cccs3)csc2ncn1-c1ccccc1	i	i	14.8	5.9	x	x
CCN(CC)S(=O)(=O)c1ccc(S(=O)(=O)NCc2ccco2)cc1	x	x	-22.7	5.5	x	x
CC(C)(C)CC(=O)NCCc1csc(-c2ccccc2)n1	-5.26*	i	-22.1	3.2	55.1%*	i
Cc1ccc2nc(NC(=O)CN3C(=O)C4CC=CCC4C3=O)sc2c1 (stereo unspecified)	-5.2*	i	-61.2	1.1	i	i
O=C(O)/C(=C/c1ccco1)c1ccccc1	i	i	12.7	-1.9	x	x
O=C(Nc1sc2c(c1C(=O)O)CCCC2)c1ccc(Cl)cc1	-6.33*	i	x	x	52.8%*	i
CCN(CC)C(=O)N(Cc1ccc(OC)cc1)Cc1cc2ccc(C)cc2n2nnnc12	x	x	-7.3	3.6	x	x
CN1CCN(C(=O)CCN2C(=O)S/C(=C/c3ccc(Cl)cc3)C2=O)CC1	-6.47*	i	-38.8	12.4	50.4%*	i
Cc1cccc(C)c1-n1nnnc1C(C)(C)N1CCN(N=O)CC1	-7.17*	i	-16.2	16.0	i	i
NC(=O)CC(NC(=O)c1ccccc1)c1ccc(N2CCCCCC2)c([N+](=O)[O-])c1 (stereo unspecified)	-8.6*	i	x	x	13.3%*	i
Cc1cc(C)cc(OC(C)C(=O)Nc2ccc(S(=O)(=O)Nc3cc(C)nc(C)n3)cc2)c1 (stereo unspecified)	-6.04*	i	x	x	39.5%*	i
COc1ccccc1NC(=O)Cc1ccc(-c2ccccc2)cc1	i	i	x	x	x	x
CCc1cc2c(=O)n(CC)c(SC(C)C(=O)Nc3c(C)n(C)n(-c4ccccc4)c3=O)nc2s1 (stereo unspecified)	-5.58*	i	19.8	9.5	i	i
CCOC(=O)c1cccc(S(=O)(=O)N(Cc2ccco2)Cc2cc3ccc(OC)cc3[nH]c2=O)c1	x	x	-33.4	15.2	x	x
CCn1c2cc(C)sc2c2cnn(CC(=O)Nc3ccccc3OC)c(=O)c21	x	x	9.0	x	x	x
C/C(=N\NC(=O)c1ccccc1O)C1C(=O)c2ccccc2C1=O	-5.03*	i	-30.1	5.6	31.4%*	i
Cc1ccc(NC(=O)CN2C(=O)NC3(CCc4ccccc43)C2=O)cc1Cl (stereo unspecified)	-10.5*	i	-21.6	11.2	33.5%*	i

Screens as filed in PubChem BioAssay.
